Mtb hypoxia rep: Mtb hypoxia fluorescent reporter inhibition; M. tuberculosis hypoxia-regulated fluorescent reporter, fluorescence; fluorescence inhibition, % (test concentration not listed); 0.1% of 300,000 active; in the data active = fluorescence inhibition mostly above about 23%, no sharp cut-off; inactive = mostly below about 17%
GDH-TPI counter-1: inhibits GDH-TPI coupling enzymes, artifact for Mtb FBA screen; GDH-TPI coupled enzyme counterscreen, NADH absorbance; inhibition, % at 4.8 µM; 1.2% of 360,000 active; in the data active = inhibition above about 30%;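 also: 0% = DMSO wells and 100% = wells lacking the enzyme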
FBA Mtb inh: inhibits M. tuberculosis FBA enzyme. P9WQA3. purified M. tuberculosis FBA, fluorescence read-out. inhibition, % at 1 µM. 2.3% of 360,000 active. AID 588726;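 also: 0% = vehicle and 100% = reference inhibitor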
Target sequence (P9WQA3 whole entry, looked up): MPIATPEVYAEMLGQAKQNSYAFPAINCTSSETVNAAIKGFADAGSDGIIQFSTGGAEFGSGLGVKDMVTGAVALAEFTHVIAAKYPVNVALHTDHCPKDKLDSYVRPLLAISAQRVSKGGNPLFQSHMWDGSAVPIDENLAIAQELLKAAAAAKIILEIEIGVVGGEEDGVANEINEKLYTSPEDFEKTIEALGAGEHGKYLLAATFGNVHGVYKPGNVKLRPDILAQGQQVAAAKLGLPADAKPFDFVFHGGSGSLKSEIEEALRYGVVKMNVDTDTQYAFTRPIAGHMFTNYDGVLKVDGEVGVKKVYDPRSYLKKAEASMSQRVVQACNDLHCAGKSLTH
BioA inh: inhibitors of Mycobacterium tuberculosis BioA enzyme; purified M. tuberculosis BioA enzyme, plate reader; inhibition, % at 9.99 µM; 0.096% of 360,000 active; AID 602481; in the data active = inhibition above about 40%
FadD28 binding: inhibitors of Mycobacterium tuberculosis FadD28 bisubstrate binding; 0.22% of 360,000 active; inhibition, % at 12.5 µM; FadD28 bisubstrate probe binding, fluorescence polarization; AID 588549; in the data active = inhibition above about 8.5%, passing the limit was not always enough
Mtb FBA inh conf: Mtb FBA inhibition, confirmed. shares compounds with FBA Mtb inh. purified M. tuberculosis FBA, fluorescence read-out. inhibition, % at 1 µM. 78% of 5,600 active. AID 651616;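 also: 0% = vehicle wells and 100% = reference inhibitor wells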
GDH-TPI counter-2: counter-screen for M. tuberculosis FBA inhibitors: GDH-TPI coupled enzyme inhibition; shares compounds with FBA Mtb inh; GDH-TPI coupled enzyme counterscreen, fluorescence; inhibition, % at 1 µM; 81% of 5,600 active; in the data active = inhibition above about 10%
GDH-TPI dose: inhibits GDH-TPI coupling enzymes in dose response. IC50, µM. GDH-TPI coupled enzyme assay, fluorescence, artifact counterscreen. 79% of 170 active. shares compounds with FBA Mtb inh; call rule not given here
* = called active by the depositor; x = not tested or not shown; + = active, no number. A selection: hits, their analogues and other compounds. The true share with any hit is near 2.9%. Rule as the data show it, unless noted: active = inhibition above about 27%; inactive = the rest.

SMILES	Mtb hypoxia rep	GDH-TPI counter-1	FBA Mtb inh	BioA inh	FadD28 binding	Mtb FBA inh conf	GDH-TPI counter-2	others
Cc1ccc(N=Cc2ccc(N(C)C)cc2)cc1C	9	23	-1	x	-3	x	x
C[C@@H]1CN([C@H](C)CO)C(=O)c2cc(N(C)C)ccc2O[C@H]1CN(C)Cc1ccncc1	x	x	x	-1	x	x	x
Cc1ccc2nc3[nH]c(=O)[nH]c(=O)c3c(N)c2c1	14	6	105*	1	-3	-9	-5
Cc1cc(NC(=O)CCC(=O)N(c2ccccc2C)C(C(=O)NC2CCCC2)c2ccccc2)no1 (stereo not given)	-6	8	86*	-1	-1	+	167*
O=C(C[C@H]1CC[C@H](NS(=O)(=O)c2ccccc2)[C@@H](CO)O1)NCc1ccc(Cl)c(Cl)c1	x	x	x	-4	x	x	x
CCOC(=O)N1CCN(C(=O)c2cc3c(=O)n4ccccc4nc3s2)CC1	-5	13	49*	0	0	67*	58*
COc1ccc(-c2ncccc2O)cc1	11	0	40*	2	0	88*	91*
COc1ccc(C=NNc2ccc(C(=O)O)cc2)cc1Br	2	x	x	x	x	x	x
OC[C@@H]1CCCN1Cc1cn(-c2ccccc2)nc1-c1ccc2c(c1)OCO2	8	23	29*	4	-2	54*	35*
COc1ccccc1N1CCN(CC(=O)c2ccc3ccn(C(C)=O)c3c2)CC1	x	7	7	-4	0	x	x
Cc1ccc(C=NNC(=O)c2cccnc2)o1	6	x	x	x	x	x	x
CCOC(=O)c1cnn(-c2ncnc3sc(C)c(C)c23)c1N	x	6	77*	0	-1	84*	66*
O=C(c1ccccc1)c1ccc(OCC(O)CN2CCOCC2)cc1 (stereo not given)	x	-11	76*	1	-3	16	9	GDH-TPI dose=>10
CO[C@@H]1CN(C)C(=O)c2cc(NC(=O)Cc3ccccc3)ccc2OC[C@H](C)NC[C@@H]1C	x	x	x	0	x	x	x
Cc1ccnc(NC(=O)CNC(=O)c2cccs2)c1	5	-1	0	0	0	x	x
COc1cc(/C=N/c2oc(-c3ccccc3)cc2C#N)ccc1O	x	48*	47*	x	1	+	+
CCCc1nc2oc3c(NCCCN(C)C)ncnc3c2c2c1CCCC2	10	10	61*	7	-9	+	+
CCC(=O)N1CCN(CCN=CC2=C(O)CC(c3ccc(OC)cc3)CC2=O)CC1 (stereo not given)	5	6	59*	0	0	88*	82*
O=C(C[C@H]1C=C[C@H](NC(=O)C2CCC2)[C@@H](CO)O1)NCC1CC1	x	x	x	-2	x	x	x
O=C(O)CCc1nn2cc(-c3ccccc3)nc2[nH]c1=O	-9	18	45*	0	0	113*	92*
COc1ccc2oc(C(=O)NCCc3ccccc3)c(C)c2c1	0	-3	23	1	-1	x	x
C/C(C=NNC(=O)c1ccccc1F)=C\c1ccccc1	3	x	x	x	x	x	x
CCc1cc(=O)oc2cc(C)cc(OC(C)C(=O)NCCCn3ccnc3)c12 (stereo not given)	12	-9	54*	1	-4	5	-7
CNC(=O)C[C@H]1CC[C@H]2[C@H](COc3ccc(NC(=O)c4ccccc4OC)cc3C(=O)N2C)O1	x	x	x	2	x	x	x
Cc1cc(C[n+]2ccccc2)c2nsnc2c1	2	11	31*	0	-2	97*	72*
SMILES	Mtb hypoxia rep	GDH-TPI counter-1	FBA Mtb inh	BioA inh	FadD28 binding	Mtb FBA inh conf	GDH-TPI counter-2	others
CCNC(=O)COC(=O)c1ccc(-c2nc3ccccc3s2)s1	4	21	59*	x	-3	+	+
CCNC(=O)[C@@H]1[C@@H](CO)[C@@H]2Cn3c(ccc(-c4cccc(F)c4)c3=O)[C@H]1N2C(=O)c1cnccn1	x	x	x	-1	x	x	x
O=C(Nc1cccc(Cl)c1)N[C@H]1CC[C@@H](CCNC(=O)C2CCC2)O[C@@H]1CO	x	x	x	-1	x	x	x
COc1ccc(C=NNC(=O)c2ccc(NC(C)=O)cc2)cc1COc1ccc(F)cc1F	-6	x	x	x	x	x	x
CCN1[C@H](C(=O)NCc2ccccc2)[C@@H](CO)[C@@H]2Cn3c(ccc(-c4ccncc4)c3=O)[C@@H]21	x	x	x	-1	x	x	x
CCCc1cc(=O)oc2cc(OCC(=O)OC)cc(OCC(=O)OC)c12	4	x	x	x	x	x	x
COc1ccc(-c2nc3c4ccccc4ccn3c2CN2CCOCC2)cc1OC	9	13	37*	10	0	74*	51*
CCNC(=O)C[C@@H]1CC[C@@H]2[C@H](COc3ccc(NC(=O)Nc4ccccc4F)cc3C(=O)N2C)O1	x	x	x	1	x	x	x
COc1ccc(-c2nc3ccc(N4CCN(C)CC4)cc3c(=O)[nH]2)cc1	1	18	32*	x	-2	3	3
O=C(COc1ccc2c3c(c(=O)oc2c1)CCCC3)NCCCN1CCOCC1	2	23	29*	0	-2	89*	64*
Cc1c(OC(C)C(=O)NCc2cccnc2)ccc2c3c(c(=O)oc12)CCCC3 (stereo not given)	x	7	61*	17	-5	+	+
CN1C(=O)c2ccccc2N(C)C1c1ccc2c(c1)OCO2 (stereo not given)	x	-5	101*	2	-4	63*	39*
CCCCNC(=O)CCC(=O)Nc1ccc2nc(N3CCN(C)CC3)cc(C)c2c1	-11	3	23	1	1	x	x
CC(C)CC#Cc1cnc2c(c1)C(=O)N([C@@H](C)CO)C[C@@H](C)[C@H](CN(C)C(=O)Cc1ccccc1)O2	x	x	x	3	x	x	x
O=C(CNC(=O)c1ccccc1)NN=Cc1cc(Br)ccc1O	14	x	x	x	x	x	x
O=C(Oc1ccc2ccc(=O)oc2c1)c1cccs1	10	6	66*	x	4	7	-5
O=c1c(-c2ccccc2)c(O)c2ccccc2n1-c1ccccc1	15	19	32*	0	0	87*	73*
Cc1c(C)c2ccc(O[C@@H]3O[C@H](CO)[C@H](O)[C@H](O)[C@H]3O)cc2oc1=O	2	10	38*	-3	1	53*	42*
O=C(/C=C/c1ccccc1)c1ccccc1	x	15	1	2	0	x	x
Cc1ccc(S(=O)(=O)N(C)C[C@@H]2Oc3ccc(N(C)C)cc3CC(=O)N([C@@H](C)CO)C[C@@H]2C)cc1	x	x	x	-2	x	x	x
N#Cc1ccc(-c2ccc(OCC(=O)NCCc3ccccc3)cc2)cc1	6	5	38*	x	-4	5	2
CCOC(=O)C1CCCN(C(=O)c2cc(-c3ccccc3)nc3ccccc23)C1 (stereo not given)	6	2	1	x	-1	x	x
